# Laboratory results reported in PubChem BioAssay (NCI).
# This is part of a sample that, as a whole, favours compounds with a hit. Of some 79,000 tested, about 15% had one in any assay. Unmarked numbers belong to inactive results. Rule as the data show it: active = growth inhibition above about 70%; inactive = the rest.
# Experiment: NCI Yeast Anticancer Drug Screen. Data for the bub3 strain (AID 167)
# Details: S. cerevisiae bub3 mutant strain, at 50.0 µM, hits give high values
# In short: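 Whole-cell yeast assay. The mutant strain was incubated with compounds, and growth inhibition was determined by comparison with vehicle-treated cells.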
row,SMILES,growth inhibition [%]
1,O=c1[nH]cnc2c(C3OC(CO)C(O)C3O)[nH]nc12 (stereo not drawn),-16.8
2,Cn1nc(-c2ccccc2)c(C(=O)/C=C/c2ccc(F)cc2)c(N2CCOCC2)c1=O,-21.6
3,O=C1N=C(c2ccccc2)C(c2ccccc2)N1 (stereo not drawn),-0.4

# Experiment: NCI Yeast Anticancer Drug Screen. Data for the mlh1 rad18 strain (AID 175)
# Details: S. cerevisiae mlh1 rad18 strain growth inhibition; at 50.0 µM; hits give high values
# In short: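 Inhibition values reflect reduced growth of mutant yeast versus vehicle-treated controls following compound exposure; the mutations affect DNA damage repair.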
row,SMILES,growth inhibition [%]
1,CC(=O)Nc1cc(OC(C)=O)nc2c1CCC2,11.6
2,COc1ccc(/C=C2/SC(=Nc3ccccc3)N(NC(=O)Cc3ccccc3)C2=O)c(OC)c1,1.9
3,CCOc1c(OC)ccc(/C(C)=N\O)c1OCC,10.1
4,CCCCCCCSSCCCCCCC,-0.4
5,CCc1occc(=O)c1O,-9.1
6,CC(=O)Nc1ccc(NC(=O)Nc2cccc(Cl)c2C)cc1,5.3
7,C=C(C)CN(Cc1ccccc1)C1CCCCCCC1,-17.6
8,Nc1ccc(N)c2cc(S(=O)(=O)O)ccc12,7.9
9,O=C(O)c1c(Br)c(Br)c(Br)c(Br)c1C(=O)Nc1cc([N+](=O)[O-])ccc1O,3.85
10,CC(=O)c1ccc2c(c1)-c1ccccc1C(=O)C2=O,5.85
11,Cc1nc2c(c(-c3ccc(Cl)cc3)n1)Cc1c(ccc3ccccc13)O2,-19
12,CC(=O)Nc1ccc2c(c1)Cc1cc(NC(C)=O)c(Cl)cc1-2,-1.2
13,C=CC(C)(CCC=C(C)C)OC(C)=O (stereo not drawn),34.7
14,C[n+]1cccc(/C=C/c2ccc3cccc(O)c3n2)c1,8.35
15,CC1CCC(CCBr)CC1 (stereo not drawn),2.25
16,COc1ccc(COc2ccc([N+](=O)[O-])cc2)cc1,-2.25
17,CN(C)/C=C(/N=C(C#N)C#N)C1OCCO1,-1.7
18,CCCCCCOC(=O)/C=C1/OC(=O)c2ccccc21,-16.4
19,CC1C=CC(C)c2c(-c3ccccc3)oc(-c3ccccc3)c21 (stereo not drawn),9.7
20,CC(C)(C)c1ccc(SCC#CCOc2ccc(Cl)cc2)cc1,-20.4

row,SMILES,growth inhibition [%]
1,COc1cc(/C=C/c2ccc([N+](=O)[O-])cc2[N+](=O)[O-])ccc1O,25.9
2,CC12CCC(/C(=N/O)C1=O)C2(C)C (stereo not drawn),4.25
3,O=C(O)c1cc(-c2ccccc2Cl)nc2cc3ccccc3cc12,0.8
4,CCOC(=O)c1ccc(NC(=S)NCc2cccnc2)cc1,-6.7
5,Cc1ccc(/C=N/NS(=O)(=O)c2ccc(/C=C3\NC(=O)NC3=O)cc2)cc1,1.75
6,CC(=Nc1ccc(Cl)c(Cl)c1)c1ccncc1,-35.1
7,CCCCCCCCCCCCCCCCCCCOc1ccc(OCCCCCCCC)cc1,3
8,COc1cc(OC)c2nccc(NCCCN(C)C)c2c1[N+](=O)[O-],4.75
9,CC12CCc3ccccc3C1=NNC(=O)C2 (stereo not drawn),-6.15
10,CC(CNC(N)=O)(CNC(N)=O)c1ccccc1,-25.1
11,C(=C\c1ccccc1)/Cn1nc(-c2ccccc2)nc1-c1cnccn1,-29.1
12,O=C(CCCC(=O)N/N=C/c1ccc(Cl)cc1)N/N=C\c1ccc(Cl)cc1,-16.9
13,CCCC(O)C(C)N (stereo not drawn),-3.15
14,N#CC(C#N)=C(N)/C(C#N)=C/c1ccc2[nH]ccc2c1,-24.1
15,Nc1ccc(OCC(O)CN2CCN(c3ccccc3)CC2)cc1 (stereo not drawn),4.1
16,O=COCCO,-9.1
17,COc1cccc(C2c3cc4c(cc3OC(N3CCCC3)C2C)OCO4)c1O (stereo not drawn),-11.1
18,O=c1[nH]cnc2c(C3OC(CO)C(O)C3O)[nH]nc12 (stereo not drawn),-0.45
19,Cn1nc(-c2ccccc2)c(C(=O)/C=C/c2ccc(F)cc2)c(N2CCOCC2)c1=O,-15.8
20,O=C1N=C(c2ccccc2)C(c2ccccc2)N1 (stereo not drawn),8.65
